# Laboratory results: PubChem BioAssay (NCATS)
# Values joined by “and” are separate entries in the source; they are usually repeats but may differ in a detail not shown here. Equal values may be shown once. A number with no mark means an inactive call. Results filed as inconclusive are left out. Active and inactive are the calls of the source. Unless noted, calls come from the whole dose curve; as a rule, active = well fitted curve in the direction sought with a large enough effect; inconclusive = small, poorly fitted or top-dose-only effect, or another doubt; inactive = no such curve, though single readings can be large; an effect the other way counts as inactive or inconclusive.
# Tests used:
# Tov-21-G = assay: Primary qHTS to identify gynecologic anti-cancer compounds using libraries of approved drugs and bioactive compounds (AID 1345084); conditions: Gynecologic cancer cell panel viability, ATPlite luminescence, 48 h; series mostly up to 57.5 µM; note: nearly all actives have a fitted effect of over 55% in size; note: potency is the fitted concentration of half-maximal effect
# In short: (§1)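 Five-concentration response, 48 h; readout is ATP-driven luciferase luminescence.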
# Tov112D = assay: as above; conditions: Gynecologic cancer cell panel viability, ATPlite luminescence, 48 h; series mostly up to 57.5 µM
# In short: as §1
# [1] = Drug repurposing screens with cells derived from glioblastoma tumor samples (AID 1345199); conditions: GBM patient neurospheres viability, ATP luminescence, 48 h; note: nearly all actives have a fitted effect of over 40% in size; note: potency is the fitted concentration of half-maximal effect; for activity, negative = cell killing: % is set by controls: 0 for no effect and ±100 for the full control effect
# In short: (§2)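 Primary testing used CD133+ neurospheres from four GBM patients, seven concentrations, 48 h exposure and ATP-based viability; confirmation added three slower-growing patient lines.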
# [2] = target: Nuclear receptor subfamily 1 group I member 2 (Rattus norvegicus) (UniProt Q9R1A7); assay: qHTS assay for small molecule activators of the rat pregnane X receptor (rPXR) signaling pathway (AID 651751; call rule not given here; note: 0% is about no effect); conditions: rPXR reporter cells, luciferase (One-Glo), 24 h
# Chain of Nuclear receptor subfamily 1 group I member 2 (Rattus norvegicus) (Q9R1A7 whole entry, looked up): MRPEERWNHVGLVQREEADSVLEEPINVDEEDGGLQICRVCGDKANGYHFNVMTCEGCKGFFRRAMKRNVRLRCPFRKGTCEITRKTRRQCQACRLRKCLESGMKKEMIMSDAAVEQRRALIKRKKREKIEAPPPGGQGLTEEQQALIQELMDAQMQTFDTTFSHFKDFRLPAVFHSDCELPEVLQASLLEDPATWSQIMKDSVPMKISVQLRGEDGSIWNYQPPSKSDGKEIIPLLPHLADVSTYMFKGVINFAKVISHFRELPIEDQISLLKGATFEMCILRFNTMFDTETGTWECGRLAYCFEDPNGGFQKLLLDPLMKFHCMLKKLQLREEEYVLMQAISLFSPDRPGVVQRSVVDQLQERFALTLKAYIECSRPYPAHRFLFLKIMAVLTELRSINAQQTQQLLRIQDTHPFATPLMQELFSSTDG
# astro = assay: Drug repurposing screens with cells derived from glioblastoma tumor samples (AID 1345199); conditions: viability, ATP luminescence, 48 h; series mostly up to 45.9 µM; note: nearly all actives have a fitted effect of over 40% in size; note: potency is the fitted concentration of half-maximal effect; for activity, negative = cell killing: % is set by controls: 0 for no effect and ±100 for the full control effect
# In short: as §2
# [3] = qHTS assay to identify inhibitors of the type 1 interferon - major histocompatibility complex class I in skeletal muscle: Counter screen cell viability and HiBit confirmation (AID 1347412); conditions: iHSKM muscle cells + IFN-b, HiBiT or CellTiter-Glo, 24 h; Potency: HiBiT; Viability, at 45.9 µM (top of the series); note: % is set by controls: 0 for no effect and ±100 for the full control effect; nearly all actives have a fitted effect of over 60% in size
# In short: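 CRISPR HLA-B*08:01-HiBit immortalized human myoblasts (C25cl48) stimulated with 4 ng/ml IFN-beta and compounds (12-point 1:3, top 46 uM final) for 24 h at 37 C. Duplicate plates read by HiBit lytic luminescence or CellTiter Glo ATP.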
# [4] = qHTS assay for small molecule activators of the human pregnane X receptor (PXR) signaling pathway (AID 720659; call rule not given here; note: 0% is about no effect)
# [5] = at 91.6 µM (top of the series), tumour line B
# [6] = at 99.2 µM (top of the series), tumour line C
# [7] = at 45.9 µM (top of the series), tumour line B
# [8] = at 45.9 µM (top of the series), tumour line D
# [9] = at 46.1 µM (top of the series), tumour line C
# [10] = at 46 µM (top of the series), tumour line A
compound,measurement,setting,value
CC(C)(c1ccc(O)cc1)c1ccc(O)cc1,Potency,Tov-21-G,inactive
same,Potency,Tov112D,inactive
same,"activity, negative = cell killing",[1]; [5],-24%
same,"activity, negative = cell killing",[1]; [6],-43.4%
same,max response,[2],7.46% and 2.86% and -5.15%
CCCCC(=O)OCC(=O)[C@H]1[C@H](C)C[C@H]2[C@@H]3C[C@H](F)C4=CC(=O)C=C[C@]4(C)[C@@]3(F)[C@@H](O)C[C@@]21C,Potency,Tov-21-G,inactive
same,Potency,Tov112D,inactive
same,"activity, negative = cell killing",[1]; [7],-0.839%
same,"activity, negative = cell killing",[1]; [8],-9.99%
same,"activity, negative = cell killing",[1]; [9],14.8%
same,Potency,astro,inactive
same,Potency,[3],inactive
C[C@H](CN1CCCC1)C(=O)c1ccc(C(F)(F)F)cc1,Potency,Tov-21-G,inactive
same,Potency,Tov112D,inactive
same,"activity, negative = cell killing",[1]; [7],-26.9%
same,"activity, negative = cell killing",[1]; [9],-22.1%
same,Potency,astro,inactive
CN1CCC(Nc2ncc3ncnc(Nc4ccc(F)c(Cl)c4)c3n2)CC1,Potency,Tov-21-G,inactive
same,Potency,Tov112D,inactive
same,Potency,astro,17.8 µM (active)
CC(=O)N[C@@H](CCC(N)=O)C(=O)O,Potency,Tov-21-G,inactive
same,Potency,Tov112D,inactive
same,Potency,astro,inactive
CCCC(=O)c1cc(O)c(O)cc1O,Potency,Tov-21-G,inactive
same,Potency,Tov112D,inactive
same,"activity, negative = cell killing",[1]; [5],-19.8%
same,"activity, negative = cell killing",[1]; [6],-23.6%
same,max response,[2],-4.26%
same,outcome,[4],inactive
Nc1ncnc2nc[nH]c12,Potency,Tov-21-G,inactive
same,Potency,Tov112D,inactive
same,Potency,astro,inactive
CC(=O)[C@@]1(O)CC[C@H]2[C@@H]3C[C@H](C)C4=CC(=O)CC[C@]4(C)[C@H]3CC[C@@]21C,Potency,Tov-21-G,inactive
same,Potency,Tov112D,inactive
same,"activity, negative = cell killing",[1]; [7],-5.63%
same,"activity, negative = cell killing",[1]; [8],-15.6%
same,"activity, negative = cell killing",[1]; [9],-11.3%
same,Potency,astro,inactive
same,Potency,[3],inactive
CCN(CC)CC(=O)OCC(=O)[C@@]1(O)CC[C@H]2[C@@H]3CCC4=CC(=O)CC[C@]4(C)[C@H]3[C@@H](O)C[C@@]21C,Potency,Tov-21-G,inactive
same,Potency,Tov112D,inactive
same,Potency,[3],inactive
CC(C)(C)c1ccc(O)c(O)c1,Potency,astro,inactive
same,max response,[2],-0.177% and 2.15%
CCCCCCCCCCCCCCCCCCNC(=O)OC1CCN(C(=O)OC[C@H](COC(=O)N(Cc2cccc[n+]2CC)C(=O)c2ccccc2OC)OC)CC1,Potency,Tov-21-G,25.1 µM (active)
same,Potency,astro,10 µM (active)
Nc1cccc2c(N)cccc12,"activity, negative = cell killing",[1]; [6],-15.4%
same,Potency,[1]; tumour line A,15.8 µM (active)
same,Potency,astro,inactive
same,max response,[2],-7.42% and 6.55%
CN1CC[C@H](c2c(O)cc(O)c3c(=O)cc(-c4ccccc4Cl)oc23)[C@H](O)C1,Potency,Tov112D,1.12 µM (active)
CC(C)C[C@H](NC(=O)CNC(=O)[C@H](Cc1ccc(O)cc1)NC(=O)[C@H](CO)NC(=O)[C@H](Cc1c[nH]c2ccccc12)NC(=O)[C@H](Cc1cnc[nH]1)NC(=O)[C@@H]1CCC(=O)N1)C(=O)N[C@@H](CCCN=C(N)N)C(=O)N1CCC[C@H]1C(=O)NCC(N)=O (stereo in doubt),"activity, negative = cell killing",[1]; [7],-6.26%
same,"activity, negative = cell killing",[1]; [8],6.77%
same,"activity, negative = cell killing",[1]; [10],-26%
same,"activity, negative = cell killing",[1]; [9],-6.29%
same,Potency,astro,inactive
CC(NCCC(c1ccccc1)c1ccccc1)c1ccccc1 (stereo unspecified),Potency,Tov-21-G,inactive
same,Potency,astro,25.1 µM (active)
CN1CCC(=C2c3ccccc3CCc3cccnc32)CC1,Potency,Tov112D,inactive
same,Potency,astro,inactive
CCN(CC)CCNC(=O)c1ccc(NS(C)(=O)=O)cc1,"activity, negative = cell killing",[1]; [7],-2.38%
same,"activity, negative = cell killing",[1]; [8],-14.7%
same,"activity, negative = cell killing",[1]; [9],-3.28%
same,Potency,astro,inactive
CC(=O)Nc1ccn(C2COC(COC(=O)c3ccccc3)O2)c(=O)n1 (stereo unspecified),Potency,Tov-21-G,inactive
same,"activity, negative = cell killing",[1]; [7],-21.5%
same,"activity, negative = cell killing",[1]; [9],-14.9%
COc1ccc(-n2nc(CCC(=O)N(C)O)cc2-c2ccc(Cl)cc2)cc1,Potency,Tov112D,inactive
O=C1Nc2ccccc2C1(c1ccc(O)cc1)c1ccc(O)cc1,Potency,[3],inactive
Nc1ccc(O)cc1,Potency,Tov-21-G,inactive
same,Potency,Tov112D,inactive
same,Potency,astro,35.5 µM (active)
same,max response,[2],4.17%
N=C(N)c1ccc(OCCCOc2ccc(C(=N)N)cc2)cc1,Potency,Tov112D,inactive
same,Potency,astro,11.2 µM (active)
C[N+](C)(C)CCO,"activity, negative = cell killing",[1]; [7],-20.6% and -4.58%
same,"activity, negative = cell killing",[1]; [8],-15.3% and -5.56%
same,"activity, negative = cell killing",[1]; [10],-28.3% and -25.4%
same,"activity, negative = cell killing",[1]; [9],20.9% and 13.7%
same,Potency,astro,inactive
CCOC(=O)O[C@]1(C(=O)OCCl)CC[C@H]2[C@@H]3CCC4=CC(=O)C=C[C@]4(C)[C@H]3[C@@H](O)C[C@@]21C,Potency,Tov-21-G,inactive
same,Potency,Tov112D,inactive
same,Potency,[3],inactive
COC(=O)[C@H]1[C@H]2C[C@@H]3c4[nH]c5cc(OC)ccc5c4CCN3C[C@H]2C[C@@H](OC(=O)/C=C/c2ccc(O)c(OC)c2)[C@@H]1OC,Potency,Tov112D,inactive
O=C(Nc1ccc(Cl)cc1)Nc1ccc(Cl)c(Cl)c1,Potency,Tov-21-G,inactive
same,max response,[2],-12.4%
same,outcome,[4],inactive
CC(C)(C)CC(=O)OCC(=O)[C@@]1(O)CC[C@H]2[C@@H]3CCC4=CC(=O)C=C[C@]4(C)[C@H]3[C@@H](O)C[C@@]21C,Potency,Tov-21-G,inactive
same,Potency,Tov112D,inactive
same,Potency,[3],inactive
OCc1c[nH]c2ccccc12,max response,[2],0.925%
same,outcome,[4],inactive
Oc1ccc(CCNCCCCCCNCCc2ccccc2)cc1O,"activity, negative = cell killing",[1]; [7],-20.6%
same,Potency,[1]; tumour line A,17.8 µM (active)
same,Potency,astro,inactive
NC(N)=NCCCCN=C(N)N,"activity, negative = cell killing",[1]; [7],-8.5%
same,"activity, negative = cell killing",[1]; [8],-4.71%
same,"activity, negative = cell killing",[1]; [10],-10%
same,"activity, negative = cell killing",[1]; [9],-21.5%
same,Potency,astro,inactive
Nc1c2ccccc2nc2ccccc12,Potency,Tov-21-G,14.1 µM (active)
same,"activity, negative = cell killing",[1]; [9],-4.16%
same,Potency,[1]; tumour line A,25.1 µM (active)
same,Potency,[1]; tumour line B,12.6 µM (active)
same,Potency,[1]; tumour line D,10 µM (active)
same,Potency,astro,10 µM (active)
CC(=O)Oc1ccc(C2(c3ccc(OC(C)=O)cc3)Oc3ccccc3NC2=O)cc1,Potency,Tov-21-G,22.4 µM (active)
same,"activity, negative = cell killing",[1]; [7],-28.4%
same,Potency,[1]; tumour line A,22.4 µM (active)
O=C1NC2CCCCN2C12CCN(CCCN1c3ccccc3CCc3ccc(Cl)cc31)CC2 (stereo unspecified),Potency,Tov-21-G,inactive
same,Potency,astro,20 µM (active)
